Experimental data from PubChem BioAssay (NCATS).
Inconclusive results are not listed. Activity calls are given as the source filed them. Calls follow the shape of the dose curve; as a rule, active = well fitted curve in the direction sought with a large enough effect; inconclusive = small, poorly fitted or top-dose-only effect, or another doubt; inactive = no such curve, though single readings can be large; an effect the other way counts as inactive or inconclusive. *1 amine or outer side, *2 acyl side, *3 side chain or, on linkers, in order; H or OH if unused. Where a SMILES comes first, the peptide text is derived from it. Bridges are numbered along the chain shown (N, C = ends). [ ]: non-standard residue; d: D form. The star is where a group is joined. ξ: configuration not given here. ξhTyr(3S-OH,4S-OH,3'-OSO3H) = NC(C(=O)O)[C@H](O)[C@@H](O)c1ccc(O)c(OS(=O)(=O)O)c1; Orn(4R-OH,5R-OH) = O=C([C@H](C[C@@H](O)[C@@H](O)N[*:3])N[*:1])[*:2]; X2 = CCCCCOc1ccc(-c2cc(-c3ccc(C(=O)*)cc3)no2)cc1; X3 = C[C@H]1CN([*:1])C(C(=O)[*:2])[C@H]1O; ξGln(3R-OH) = NC(=O)C[C@@H](O)C(N)C(=O)O; ξPro(4R-OH) = O=C(O)C1C[C@@H](O)CN1; ξThr(3R) = C[C@@H](O)C(N)C(=O)O

Experiments:
[1] = target: Calcium and integrin-binding protein 1 (Homo sapiens) (UniProt Q99828); experiment: Primary qHTS for Identification of Calcium Integrin Binding Protein 1 (CIB1) Competitor (AID 1508620);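 also: GST tagged CIB1 binding a fluorescein labelled alphaIIb integrin peptide tracer; top concentration of the series differs between compounds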
How it was run: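 CIB1-GST (1 uM final) and compound incubated 15 min at room temperature before adding FITC-alphaIIb peptide tracer (100 nM final). Competition for binding read by fluorescence polarization (ex 480, em 540) after another 15 min at room temperature.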

[2] = Primary qHTS for inhibitors of nuclear receptor binding SET domain protein 2 (NSD2) in an isogenic RCH-ACV NSD2 p.E1099K mutant (9B) (AID 1645876); also: nearly all actives have a fitted effect of over 70% in size
[3] = Primary qHTS for inhibitors of nuclear receptor binding SET domain protein 2 (NSD2) in an RCH-ACV wild type WT cells (2C) (AID 1645877); also: nearly all actives have a fitted effect of over 70% in size
% is scaled to controls: 0 for no effect and ±100 for the full control effect.

Chain of Calcium and integrin-binding protein 1 (Homo sapiens) (Q99828 whole entry, looked up): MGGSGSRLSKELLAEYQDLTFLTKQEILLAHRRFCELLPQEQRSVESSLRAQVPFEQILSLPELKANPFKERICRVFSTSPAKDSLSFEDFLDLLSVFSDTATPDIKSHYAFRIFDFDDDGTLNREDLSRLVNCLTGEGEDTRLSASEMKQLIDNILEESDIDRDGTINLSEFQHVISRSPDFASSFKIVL

C/C=C(/C)C(=O)O[C@@H]1C[C@@H](OC(=O)/C(C)=C\C)[C@@]2(C)C3C(=O)C=C(C)C2C3C1(C)C
inactive: Potency [1] | Potency [2] | Potency [3]

CC/C=C\C(O)C(O)C1=C(C)C(=O)C2(O1)C(=O)NC(OC)(C(=O)c1ccccc1)C2O (stereo unspecified)
inactive: Potency [1] | Potency [2] | Potency [3]

C/C=C(/C)C(=O)OC1CC(C)(C)CC2C3=CCC4C5(C)CCC(OC6OC(C)C(OC7OC(C(=O)O)C(O)C(OC8OC(CO)C(O)C(O)C8OC8OC(CO)C(O)C(O)C8O)C7O)C(O)C6O)C(C)(C)C5CCC4(C)C3(C)C(OC(=O)/C=C/C=C/C=C/CCC)C(OC(C)=O)C12CO (stereo unspecified)
inactive: activity change, negative = inhibition [1] 0.802% [at 12.4 µM] | activity change, negative = viability loss [2] -8.21% [at 9.23 µM] | activity change, negative = cell killing [3] -14.8% [at 9.23 µM]

CC(=O)OC1(C)CC(O)C2(O)C=COC(OC3OC(CO)C(O)C(O)C3O)C12 (stereo unspecified)
inactive: Potency [1] | Potency [2] | Potency [3]

CC1CCC2(C)CCC3(C)C(=CCC4C5(C)CCC(O)C(C)(C(=O)O)C5CCC43C)C2C1C (stereo unspecified)
inactive: Potency [1] | Potency [2] | Potency [3]

CCCCCOc1ccc(-c2cc(-c3ccc(C(=O)N[C@H]4C[C@@H](O)[C@@H](O)NC(=O)C5[C@@H](O)[C@@H](C)CN5C(=O)C([C@H](O)CC(N)=O)NC(=O)C([C@H](O)[C@@H](O)c5ccc(O)c(OS(=O)(=O)O)c5)NC(=O)C5C[C@@H](O)CN5C(=O)C([C@@H](C)O)NC4=O)cc3)no2)cc1 (stereo partly drawn) (X2-[Orn(4R-OH,5R-OH)][ξThr(3R)][ξPro(4R-OH)][ξhTyr(3S-OH,4S-OH,3'-OSO3H)][ξGln(3R-OH)][X3]; lactam 1-C)
inactive: Potency [1] | Potency [2] | Potency [3]

COc1cncc(C#Cc2ccccn2)c1
inactive: Potency [1] | Potency [2] | Potency [3]

CC1=C[C@@H]2[C@H]3[C@@H]4O[C@@](C)(CC[C@H]4O)[C@H]3CC(=O)[C@]23C(=O)N[C@@H](CC(C)C)[C@@H]3[C@@H]1C
inactive: Potency [1] | Potency [2] | Potency [3]

Cc1ccc(-c2c(-c3nn(C)c4ncnc(N5CC[C@H](N6CCCCC6)C5)c34)cnn2C)cc1
inactive: Potency [1] | Potency [2] | Potency [3]

CC(C)(Oc1ccc(-c2nc3cc(Cl)ccc3s2)cc1)C(=O)O
inactive: Potency [1] | Potency [2] | Potency [3]

CC(C)/C=C1/NC(=O)C(C(C)C)n2c1nc1c(O)cccc1c2=O (stereo unspecified)
inactive: Potency [1] | Potency [2] | Potency [3]

CC(=O)O[C@@H]1C(O)C[C@@]2(C)C(CC[C@@H](C)C23Cc2c(O)cc4c(c2O3)CNC4=O)C1(C)C (stereo partly specified)
inactive: Potency [1] | Potency [2] | Potency [3]

CC(C)C1CCC(C(=O)N[C@@H](Cc2ccccc2)C(=O)O)CC1 (stereo partly specified)
inactive: Potency [1] | Potency [2] | Potency [3]

CC(C)C1(O)C=C2C(=O)CC3C(C)(C(=O)O)CCCC3(C)C2CC1 (stereo unspecified)
inactive: Potency [1] | Potency [2] | Potency [3]

CC1(C)CCC[C@]2(C)C1CC=C(CO)[C@H]2CC/C(=C/CO)CO (stereo partly specified)
inactive: Potency [1] | Potency [2] | Potency [3]

O=C(O)c1ccnc(-c2cc(C(=O)NCCc3ccccc3)ccn2)c1
inactive: Potency [1] | Potency [2] | Potency [3]

C[C@@]1(C(=O)O)CCC[C@@]2(C)C3=CC[C@H]4C[C@@]3(CC[C@H]12)CC4(O)CO (stereo partly specified)
inactive: Potency [1] | Potency [2] | Potency [3]

Cn1cc(Nc2cnccc2C(=O)O)c2cccnc21
inactive: Potency [1] | Potency [2] | Potency [3]

CSCC1OC(n2cnc3c(N)ncnc32)C(O)C1O (stereo unspecified)
inactive: Potency [1] | Potency [2] | Potency [3]

CC(=O)O[C@@H]1[C@H](O[C@@H]2OC[C@](O)(CO)[C@H]2O)[C@@H](O[C@@H]2O[C@@H](C)[C@H](O)[C@@H](O[C@@H]3O[C@H](CO)[C@@H](O)[C@H](O)[C@H]3O)[C@H]2O)[C@H](OC(=O)[C@]23CCC(C)(C)C[C@H]2C2=CCC4[C@@]5(C)C[C@H](O)[C@H](O[C@@H]6O[C@H](C(=O)O)[C@@H](O)[C@H](O)[C@H]6O)[C@@](C)(C(=O)O)C5CC[C@@]4(C)[C@]2(C)CC3)O[C@@H]1C (stereo partly specified)
inactive: activity change, negative = inhibition [1] 4.9% [at 12.4 µM] | activity change, negative = viability loss [2] 4.2% [at 9.23 µM] | outcome [3] inactive [at 9.23 µM]

CC(=O)OC1CC2(C)C(CCC(C)C23Cc2c(O)cc4c(c2O3)CNC4=O)C(C)(C)C1O (stereo unspecified)
inactive: Potency [1] | Potency [2] | Potency [3]

C[C@@]1(O)[C@H](O)[C@@H](CO)O[C@H]1n1cnc2c(=O)[nH]c(N)nc21
inactive: Potency [1] | Potency [2] | Potency [3]

Cc1sc(C)c(C(=O)NC2(c3ccc(C(=O)O)cc3)CC2)c1Cc1ccc(C(F)(F)F)cc1
inactive: Potency [1] | Potency [2] | Potency [3]

CC1CCC2C(C)(C)[C@H](O)CC[C@]2(C)C12Cc1c(O)cc3c(c1O2)CN(C(CCC(=O)O)C(=O)O)C3=O (stereo partly specified)
inactive: Potency [1] | Potency [2] | Potency [3]

C[C@@H]1O[C@@H](O[C@@H]2[C@@H](O)[C@H](O[C@H]3[C@H](O[C@H]4CC[C@@]5(C)C(CC[C@]6(C)C5CC=C5[C@@H]7CC(C)(C)CC[C@]7(C(=O)O[C@@H]7O[C@H](CO)[C@@H](O)[C@H](O)[C@H]7O)CC[C@]56C)C4(C)C)O[C@H](C(=O)O)[C@@H](O)[C@@H]3O)OC[C@H]2O)[C@H](O)[C@H](O)[C@H]1O (stereo partly specified)
inactive: Potency [1] | activity change, negative = viability loss [2] 2.27% [at 9.23 µM] | activity change, negative = cell killing [3] -1.93% [at 9.23 µM]

O=C(/C=C/N1C[C@@H]2C[C@@H]1CN2c1ccccn1)c1ccccc1O
inactive: Potency [1] | Potency [2] | Potency [3]

C=CC(C)(CC/C=C(\C)C(=O)OC[C@H]1O[C@@H](OC(C)(C=C)CC/C=C(\C)C(=O)O[C@H]2[C@H](O)[C@@H](O)[C@H](OC(C)(C=C)CC/C=C(\C)C(=O)O)O[C@@H]2CO)[C@H](O)[C@@H](O)[C@@H]1O)O[C@@H]1O[C@H](CO)[C@@H](O)[C@H](O)[C@H]1O (stereo partly specified)
inactive: Potency [1] | activity change, negative = viability loss [2] -1.17% [at 9.23 µM] | outcome [3] inactive [at 9.23 µM]

C[C@@H]1C(=O)O[C@H]2[C@H]1CC[C@@]1(C)C(=O)C=C[C@@](C)(O)[C@H]21
inactive: Potency [1] | Potency [2] | Potency [3]

C=C(CCO[C@@H]1O[C@H](CO)[C@@H](O)[C@H](O)[C@H]1O)C(=O)O
inactive: Potency [1] | Potency [2] | Potency [3]

COC(=O)C1(C)CCCC2(C)c3ccc(C(C)C)cc3C(O)C(O)C12 (stereo unspecified)
inactive: Potency [1] | Potency [2] | Potency [3]

CCC(C)/C=C(C)/C=C/C1=CC2=C(Cl)C(=O)C(C)(OC(C)=O)C(=O)C2=CN1C(CCCN=C(N)N)C(=O)O (stereo unspecified)
inactive: Potency [1] | Potency [2] | Potency [3]

Fc1cccc(CN(C2=NCCN2)c2c(Cl)cccc2Cl)c1
inactive: Potency [1] | Potency [2] | Potency [3]

O=C(O)CCc1cccc(O)c1O[C@@H]1O[C@H](CO)[C@@H](O)[C@H](O)[C@H]1O
inactive: Potency [1] | Potency [2] | Potency [3]

C/C=C/C(=O)OC1/C=C/C(O)C(OC(C)=O)CCC(=O)OC1C (stereo unspecified)
inactive: Potency [1] | Potency [2] | Potency [3]

COC(=O)C1=CO[C@@H](O[C@@H]2O[C@H](CO)[C@@H](O)[C@H](O)[C@H]2O)[C@H]2[C@@H]1[C@H](O)[C@H](O)[C@]2(C)O
inactive: Potency [1] | Potency [2] | Potency [3]

COc1cc(C)c(C(=O)O[C@@H]2[C@H](O)[C@@H](CO)O[C@H]2n2ccc(=O)[nH]c2=O)c(OC)c1
inactive: Potency [1] | Potency [2] | Potency [3]

C[C@@H]1CCC2C(C)(C)[C@H](O)[C@H](O)C[C@]2(C)[C@@]12Cc1c(O)cc3c(c1O2)CN(CCCC(=O)O)C3=O (stereo partly specified)
inactive: Potency [1] | Potency [2] | Potency [3]

CC(=O)OCC(Cc1ccccc1)NC(=O)C(Cc1ccccc1)NC(=O)c1ccccc1 (stereo unspecified)
inactive: Potency [1] | Potency [2] | Potency [3]

C/C=C(\C)C(=O)OCC1OC(OCC2OC(OC3(CO)OC(CO)C(O)C3O)C(O)C(O)C2O)C(O)C(O)C1O (stereo unspecified)
inactive: Potency [1] | Potency [2] | Potency [3]

CCN1CCN(C(=O)N[C@@H](C(=O)N[C@@H]2C(=O)N3[C@@H]2SC(C)(C)[C@@H]3C(=O)O)c2ccccc2)C(=O)C1=O
inactive: Potency [1] | Potency [2] | Potency [3]

COC(=O)C(CC1(O)c2ccccc2N2C(=O)C(C)(C)N(O)C21)n1cnc2ccccc2c1=O (stereo unspecified)
inactive: Potency [1] | Potency [2] | Potency [3]

C=C1CCC2[C@](C)(CCC[C@]2(C)C(=O)O)[C@H]1CC/C(C)=C/C(=O)OC (stereo partly specified)
inactive: Potency [1] | Potency [2] | Potency [3]

COC(=O)C1C(c2ccc(O)cc2)C(C(=O)O)C1c1ccc(O)cc1 (stereo unspecified)
inactive: Potency [1] | Potency [2] | Potency [3]

C=C1C[C@]23C[C@H]1CC[C@H]2[C@]1(C)CC[C@H](O)[C@@](C)(C(=O)O)[C@H]1[C@@H]3C(=O)O
inactive: Potency [1] | Potency [2] | Potency [3]

CC(C)=C1C[C@@]2(C)C(=CC1=O)CC[C@@H](O)[C@@H]2C
inactive: Potency [1] | Potency [2] | Potency [3]

C=CC(C)(C)C12Nc3c(ccc4c3OC(C)(C)C=C4)C1(O)CC1C(=O)N3CCCC3C(=O)N12 (stereo unspecified)
inactive: Potency [1] | Potency [2] | Potency [3]

COc1cc(C(O)C2COC(c3ccc(OC4OC(CO)C(O)C(O)C4O)c(OC)c3)C2CO)ccc1O (stereo unspecified)
inactive: Potency [1] | Potency [2] | Potency [3]

Cc1cn2cc(CC(=O)N3CCC4(CC3)CN(Cc3ccc(-n5nccn5)cc3Cl)C4)nc2s1
inactive: Potency [1] | Potency [2] | Potency [3]

C=C(C)[C@@H]1CC[C@]2(CO)CC[C@]3(C)[C@H](CC[C@@H]4[C@@]5(C)CC[C@H](O)C(C)(C)[C@@H]5CC[C@]43C)[C@@H]12
inactive: Potency [1] | Potency [2] | Potency [3]

COC(=O)C1=C[C@@H](O)[C@@H](O)[C@H](O[C@@H]2O[C@H](CO)[C@@H](O)[C@H](O)[C@H]2OC(=O)/C=C/c2ccccc2)C1
inactive: Potency [1] | Potency [2] | Potency [3]

CC(=O)OC(C)C(C)(O)C(=O)O[C@@H]1CC[C@]2(C)CC(=O)C(=C(C)C)C[C@H]2[C@]1(C)OC(C)=O (stereo partly specified)
inactive: Potency [1] | Potency [2] | Potency [3]

COc1cc(O)c2c(c1)C1(OC2=O)C(C)=CC(=O)C1O (stereo unspecified)
inactive: Potency [1] | Potency [2] | Potency [3]
